# Source: PubChem BioAssay (National Center for Advancing Translational Sciences (NCATS))
# The full list was thinned out, with hits kept by preference.
# ERK EGF block – EGF-driven ERK pathway inhibition | HEK293-V1b, EGF-stimulated phospho-ERK AlphaScreen | Potency, µM (titrated, usually from 11.5 µM), most hits filed as inhibitors | 130,000 tested, 0.41% active; active = well fitted inhibition curve with a large enough effect; also: nearly all actives have a fitted effect of over 55% in size
#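 HEK293 cells stably expressing V1b receptor, serum-reduced (1% FBS) overnight, got compound for 30 min at 37C, then 25 nM EGF for 5 min. Lysate phospho-ERK read by AlphaScreen SureFire; AC50 from Hill fits.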
# Hits are given with their value; i = inactive.
SMILES,ERK EGF block
COc1ccc2c(c1)O[C@@H](c1ccc3c(c1)OCO3)[C@H](OC(=O)Nc1ccc(C)c(Br)c1)C2=O,i
CC1=NN(c2cccc(C(=O)O)c2)C(=O)/C1=C\C=C\c1ccco1,i
O=C1ON=C(c2ccccc2)/C1=C/c1ccco1,i
COc1ccc2[nH]c3c(N4CCc5ccccc5C4)ncnc3c2c1,32µM
N=c1n(CCN2CCCCC2)c2ccccc2n1CC(=O)c1ccc(Cl)c(Cl)c1,28µM
COC(=O)COc1ccc2c(=O)c(-c3ccccc3)coc2c1,i
CCCCC/C=C\C/C=C\C/C=C\CCCCCCC(=O)NCCCC(=O)O,i
COc1ccc2sc(/C=C/c3ccccc3O)[n+](C)c2c1,i
NC(=O)c1cccc(N)c1,i
C=CCC(O)c1ccccc1 (stereo not drawn),i
O=C(OC[C@@H](O)CO)c1ccccc1Nc1ccnc2cc(Cl)ccc12,i
O=C(c1ccc(CSc2nc3ccncc3[nH]2)cc1)N1CCCCCC1,i
COCCOc1ccc(C(F)(F)F)cc1NC(=O)c1ccc(F)cc1,i
CCOC(=O)Cc1csc(NC(=O)c2ccc(C)cc2)n1,i
CC(=O)Nc1ccc(Nc2ncnc3ccccc23)cc1,i
Cc1cccc(OCC(=O)N2CCN(C(=O)c3ccc([N+](=O)[O-])cc3)CC2)c1,i
O=C(Nc1ccc(S(=O)(=O)N2CCCC2)cc1)c1ccc(OCC2CCCO2)cc1 (stereo not drawn),i
COC(=O)[C@H](COC(C)(C)C)NC(=O)O[C@@H]1Cc2cc(OC)ccc2O[C@H]1c1cccc(OC)c1,i
O=C(NCc1ccc(Cl)cc1)c1ccc(CSc2nc3ccncc3[nH]2)cc1,i
CCCCC[C@H](O)/C=C/[C@@H]1[C@@H](C/C=C\CCCC(=O)O)[C@H](O)C[C@H]1O,i
CN1Cc2c(N3CCOCC3)nc3sc(C(=O)c4ccc(Br)cc4)c(N)c3c2CC1(C)C,35µM
N#Cc1ccc(NC(=O)Nc2cccc(C#N)c2)cc1,i
O=C1CCC/C1=C\c1ccccc1,i
CCCCCCCc1cc2ccccc2c(=O)o1,i
CC(C)(C)c1ccc(OCCOc2ccc(C(C)(C)C)cc2NC=O)c(NC=O)c1,32µM
SMILES,ERK EGF block
COc1cc(COCC(O)CN2CCN(CCN3C(=O)c4cccc5cccc(c45)C3=O)CC2)cc(OC)c1OC (stereo not drawn),i
COc1ccc2c(c1)O[C@@H](c1ccc3c(c1)OCO3)[C@H](OC(=O)NS(=O)(=O)c1ccc(F)cc1)C2=O,i
COCCNc1nc(C)nc2c1nc(-c1ccccc1)n2CCCN1CCCCC1C (stereo not drawn),i
O=c1c(-c2cccs2)nc2cncnc2n1C1CC1,i
Cc1cccc(NC2=C/C(=N/S(=O)(=O)c3cccs3)c3ccccc3C2=O)c1,i
C=C(COC)C1=CCC(C(=O)OC)(C(=O)OC)[C@@H](C[N+](=O)[O-])c2ccccc21,i
COc1ccc(-c2nc(-c3ccccc3)c(Nc3c(C)cccc3C)o2)cc1,i
Cn1nc(-c2ccccc2)c(N2CCCCC2)cc1=O,i
CC1(C)Cc2c(c(N3CCOCC3)nc3sc(C(=O)N4CCCCC4)c(N)c23)CO1,i
CCOC(=O)CNC(=O)O[C@H]1C(=O)c2ccc(OC)cc2O[C@@H]1c1ccc2c(c1)OCO2,i
CCOC(=O)Cc1csc(NC(=O)/C=C/c2ccc(Br)o2)n1,35µM
CCC(Oc1ccc2c(=O)c(-c3ccccc3OC)coc2c1)C(=O)OCc1ccccc1 (stereo not drawn),i
CCc1c(C)nc2ncnn2c1Nc1ccc(C)c(C)c1,22µM
Cc1ccc(NC(=O)CC(=O)c2ccc([N+](=O)[O-])cc2)cc1S(=O)(=O)Nc1cccc(Cl)c1,i
C=CC[n+]1ccc2ccccc2c1C,i
CC/C=C\C/C=C\C/C=C\C/C=C\C/C=C\C/C=C\CCC(=O)NCCO,i
COCCn1c(=O)c(C)nc2cnc(N3CCNCC3)nc21,i
CC1=NN(c2ccccc2)C(=O)/C1=C/C=C/c1ccccc1,16µM
COCCOc1ccc(C(F)(F)F)cc1NC(=O)c1ccccc1,i
Cc1ccc(NC(=O)c2ccc(OCC3CCCO3)cc2)cc1 (stereo not drawn),i
COc1ccc(/C=C(\C#N)c2cc(OC)c(OC)cc2[N+](=O)[O-])cc1,i
CC(C)C[C@@H](CC(=O)N[C@H](CC(=O)N[C@@H]1CCNC[C@H]1C(=O)N[C@H](CC(=O)N[C@@H](CCC(=O)O)CC(=O)O)Cc1ccccc1)C(C)C)NC(=O)[C@@H]1CNCC[C@H]1N,i
COc1ccc([N+](=O)[O-])cc1Nc1ncnc2ccccc12,i
O=C(Nc1ccc(Cl)c(S(=O)(=O)N2CCOCC2)c1)c1ccc(OCC2CCCO2)cc1 (stereo not drawn),14µM
COc1c2c(c(C(=O)/C=C/C(C)=C/c3ccccc3)c3c1OCO3)CCN(C)C2,i
SMILES,ERK EGF block
O=C(O)c1cccc(Nc2nc(-c3cccnc3)nc3ccccc23)c1,i
O=C(CN1CCSC1=NCc1ccccc1)c1ccc(Cl)c(Cl)c1,i
Cc1csc(SCc2nc3scc(-c4ccccc4)c3c(=O)[nH]2)n1,i
Cn1c(=O)cc2c3c(c(N4CCCCC4)ccc31)C(=O)c1ccccc1-2,22µM
COC(=O)CC1c2ccccc2C(Cc2ccc3c(c2)OCO3)=C(C)N1C(=O)OC (stereo not drawn),i
CCCCCCCCCCCCCCCC(=O)NCC(COP(=O)([O-])OCC[N+](C)(C)C)OCC (stereo not drawn),25µM
COc1ccccc1NS(=O)(=O)c1cc(NC(C)=O)ccc1N1CCCCC1,i
CCC(=O)/C=C1/Sc2ccc(OC)cc2N1CCO,i
CCc1c(C)nc2ncnn2c1NC1CCCc2ccccc21 (stereo not drawn),i
COc1ccc(Nc2ncnc3ccc([N+](=O)[O-])cc23)c(OC)c1,i
CN1/C(=C\C(=O)c2cccnc2)C(C)(C)c2ccccc21,i
Cc1cccc(CNc2nc(-c3cccnc3)nc3ccccc23)c1,32µM
Cc1cccc(CNc2nc(-c3ccc(C(=O)N(C)C)cc3)nc3ccccc23)c1,i
CC(C)[C@@H](CC(=O)N[C@@H]1CCNC[C@H]1C(=O)N[C@H](CC(=O)N[C@@H](CCC(=O)O)CC(=O)O)Cc1ccccc1)NC(=O)C[C@H](CO)NC(=O)[C@@H]1CCCC[C@H]1N,i
COc1ccc2c(c1)c1ccc3c(c1n2C)C(=O)C=CC3=O,32µM
CC(C)N1C(=O)S/C(=C/c2ccccc2OCc2ccc(C(=O)O)cc2)C1=O,i
CCCn1c(-c2ccc(F)cc2)nc2c(NCCCN(CCO)CCO)nc(C)nc21,i
COc1ccc(OC)c2c(=S)c3ccccc3[nH]c12,i
Fc1ccccc1-c1nc(-c2ccccc2)oc1NC1CCCCC1,i
Cc1n[nH]c(=O)[nH]c1=O,i
COc1cc2ncnc(NCc3ccco3)c2cc1OC,22µM
CCCC(=O)Nc1nc(CC(=O)OCC)cs1,i
CC(C)Oc1ccc2c(=O)c(-c3ccccc3)coc2c1,18µM
O=C1/C(=N\S(=O)(=O)c2cccs2)C([n+]2ccccc2)=C([O-])c2ccccc21,i
CCCN1C(=O)/C(=C\C=C2/C=CN(CC)c3ccccc32)SC1=S,i
COc1ccc(CCN2C(=O)CC(NNC(=O)c3ccccc3Br)C2=O)cc1 (stereo not drawn),i
COC(=O)c1c(NC(=O)c2ccccc2)sc2c1CC(C)(C)NC2(C)C,i
O=C1c2cccc3cccc(c23)C(=O)N1CCN1CCN(CC(O)COc2ccc3ccccc3c2)CC1 (stereo not drawn),i
CC(C)C[C@@H](CC(=O)N[C@@H](CCCN)CC(=O)N[C@@H]1CCNC[C@H]1C(=O)N[C@H](CC(=O)N[C@@H](CCC(=O)O)CC(=O)O)Cc1ccccc1)NC(=O)[C@@H]1CNCC[C@H]1N,i
